Experimental data taken from the supplement of paper PMC10849652.
About 7,900 targets were measured; listed, in parts, are those with a hit and a random draw of the rest. About 0.6% of all pairs of compound and target were hits. Values without a mark were called inactive.

Experiments:
Test in all cases: log2 fold change, soluble protein after heating vs DMSO (PISA); higher = thermal stabilisation; K562 cells, 10 uM, 30 min; active = over 0.2 and 3.5 SD of the protein, either way, in both replicates (recomputed)
bafetinib = compound: Cc1ccc(NC(=O)c2ccc(CN3CC[C@H](N(C)C)C3)c(C(F)(F)F)c2)cc1Nc1nccc(-c2cncnc2)n1 [bafetinib]
How it was run: (§1)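 K562 cells at 2×10^6 cells/mL were given 10 μM compound for 30 min. Aliquots then went through 3 min of heating across 48°C-58°C, were pooled, and were extracted in PBS with 0.5% NP-40 at 4°C, and the supernatant after 21,000xg for 90 min was quantified by TMTpro 16plex LC-MS/MS with channel sums equalised. Thermal stability relative to control samples, from duplicates, is given as log2 fold change.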

[1] = compound: Cc1cccc(CC(=O)N2CCc3c2ccc(-c2cn(C)c4ncnc(N)c24)c3F)n1
How it was run: as §1

nilotinib = compound: Cc1cn(-c2cc(NC(=O)c3ccc(C)c(Nc4nccc(-c5cccnc5)n4)c3)cc(C(F)(F)F)c2)cn1 [nilotinib]
How it was run: as §1

[2] = compound: Cc1nc(Nc2n[nH]c3c2CN(C(=O)N[C@H](CN(C)C)c2ccccc2)C3(C)C)c2sccc2n1
How it was run: as §1

dasatinib = compound: Cc1nc(Nc2ncc(C(=O)Nc3c(C)cccc3Cl)s2)cc(N2CCN(CCO)CC2)n1 [dasatinib]
How it was run: as §1

[3] = compound: Cc1ncc(-c2ccnc(Nc3ccc(S(C)(=O)=O)cc3)n2)n1C(C)C
How it was run: as §1

[4] = compound: Cn1cc(-c2ccc3c(c2)CCN3C(=O)Cc2cccc(C(F)(F)F)c2)c2c(N)ncnc21
How it was run: as §1

[5] = compound: Cn1cc(-c2ccc3nnc(C(F)(F)c4ccc5ncccc5c4)n3n2)cn1
How it was run: as §1

tipifarnib = compound: Cn1cncc1[C@@](N)(c1ccc(Cl)cc1)c1ccc2c(c1)c(-c1cccc(Cl)c1)cc(=O)n2C [tipifarnib]
How it was run: as §1

mubritinib = compound: FC(F)(F)c1ccc(/C=C/c2nc(COc3ccc(CCCCn4ccnn4)cc3)co2)cc1 [mubritinib]
How it was run: as §1

[6] = compound: NC(=O)Nc1cc(-c2cccc(F)c2)sc1C(=O)N[C@H]1CCCNC1
How it was run: as §1

[7] = compound: NC(=O)c1cnc(N[C@@H]2CCCC[C@@H]2N)nc1Nc1cccc(-n2nccn2)c1
How it was run: as §1

[8] = compound: NC1(c2ccc(-c3nc4ccn5c(=O)[nH]nc5c4cc3-c3ccccc3)cc2)CCC1
How it was run: as §1

[9] = compound: NCC(=O)Nc1ccc(-n2nc(C(F)(F)F)cc2-c2ccc3c(ccc4ccccc43)c2)cc1
How it was run: as §1

entinostat = compound: Nc1ccccc1NC(=O)c1ccc(CNC(=O)OCc2cccnc2)cc1 [entinostat]
How it was run: as §1

vorinostat = compound: O=C(CCCCCCC(=O)Nc1ccccc1)NO [vorinostat]
How it was run: as §1

citarinostat = compound: O=C(CCCCCCNC(=O)c1cnc(N(c2ccccc2)c2ccccc2Cl)nc1)NO [citarinostat]
How it was run: as §1

silmitasertib = compound: O=C(O)c1ccc2c(c1)nc(Nc1cccc(Cl)c1)c1ccncc12 [silmitasertib]
How it was run: as §1

[10] = compound: O=C1NC(=O)C(c2cnc3ccccn23)=C1c1cn2c3c(cc(F)cc13)CN(C(=O)N1CCCCC1)CC2
How it was run: as §1

[11] = compound: c1cc(OCCN2CCCCC2)cc(-c2n[nH]c3ccc(-c4nnc[nH]4)cc23)c1
How it was run: as §1

UniProt P27708, sequence (P27708 whole entry, looked up): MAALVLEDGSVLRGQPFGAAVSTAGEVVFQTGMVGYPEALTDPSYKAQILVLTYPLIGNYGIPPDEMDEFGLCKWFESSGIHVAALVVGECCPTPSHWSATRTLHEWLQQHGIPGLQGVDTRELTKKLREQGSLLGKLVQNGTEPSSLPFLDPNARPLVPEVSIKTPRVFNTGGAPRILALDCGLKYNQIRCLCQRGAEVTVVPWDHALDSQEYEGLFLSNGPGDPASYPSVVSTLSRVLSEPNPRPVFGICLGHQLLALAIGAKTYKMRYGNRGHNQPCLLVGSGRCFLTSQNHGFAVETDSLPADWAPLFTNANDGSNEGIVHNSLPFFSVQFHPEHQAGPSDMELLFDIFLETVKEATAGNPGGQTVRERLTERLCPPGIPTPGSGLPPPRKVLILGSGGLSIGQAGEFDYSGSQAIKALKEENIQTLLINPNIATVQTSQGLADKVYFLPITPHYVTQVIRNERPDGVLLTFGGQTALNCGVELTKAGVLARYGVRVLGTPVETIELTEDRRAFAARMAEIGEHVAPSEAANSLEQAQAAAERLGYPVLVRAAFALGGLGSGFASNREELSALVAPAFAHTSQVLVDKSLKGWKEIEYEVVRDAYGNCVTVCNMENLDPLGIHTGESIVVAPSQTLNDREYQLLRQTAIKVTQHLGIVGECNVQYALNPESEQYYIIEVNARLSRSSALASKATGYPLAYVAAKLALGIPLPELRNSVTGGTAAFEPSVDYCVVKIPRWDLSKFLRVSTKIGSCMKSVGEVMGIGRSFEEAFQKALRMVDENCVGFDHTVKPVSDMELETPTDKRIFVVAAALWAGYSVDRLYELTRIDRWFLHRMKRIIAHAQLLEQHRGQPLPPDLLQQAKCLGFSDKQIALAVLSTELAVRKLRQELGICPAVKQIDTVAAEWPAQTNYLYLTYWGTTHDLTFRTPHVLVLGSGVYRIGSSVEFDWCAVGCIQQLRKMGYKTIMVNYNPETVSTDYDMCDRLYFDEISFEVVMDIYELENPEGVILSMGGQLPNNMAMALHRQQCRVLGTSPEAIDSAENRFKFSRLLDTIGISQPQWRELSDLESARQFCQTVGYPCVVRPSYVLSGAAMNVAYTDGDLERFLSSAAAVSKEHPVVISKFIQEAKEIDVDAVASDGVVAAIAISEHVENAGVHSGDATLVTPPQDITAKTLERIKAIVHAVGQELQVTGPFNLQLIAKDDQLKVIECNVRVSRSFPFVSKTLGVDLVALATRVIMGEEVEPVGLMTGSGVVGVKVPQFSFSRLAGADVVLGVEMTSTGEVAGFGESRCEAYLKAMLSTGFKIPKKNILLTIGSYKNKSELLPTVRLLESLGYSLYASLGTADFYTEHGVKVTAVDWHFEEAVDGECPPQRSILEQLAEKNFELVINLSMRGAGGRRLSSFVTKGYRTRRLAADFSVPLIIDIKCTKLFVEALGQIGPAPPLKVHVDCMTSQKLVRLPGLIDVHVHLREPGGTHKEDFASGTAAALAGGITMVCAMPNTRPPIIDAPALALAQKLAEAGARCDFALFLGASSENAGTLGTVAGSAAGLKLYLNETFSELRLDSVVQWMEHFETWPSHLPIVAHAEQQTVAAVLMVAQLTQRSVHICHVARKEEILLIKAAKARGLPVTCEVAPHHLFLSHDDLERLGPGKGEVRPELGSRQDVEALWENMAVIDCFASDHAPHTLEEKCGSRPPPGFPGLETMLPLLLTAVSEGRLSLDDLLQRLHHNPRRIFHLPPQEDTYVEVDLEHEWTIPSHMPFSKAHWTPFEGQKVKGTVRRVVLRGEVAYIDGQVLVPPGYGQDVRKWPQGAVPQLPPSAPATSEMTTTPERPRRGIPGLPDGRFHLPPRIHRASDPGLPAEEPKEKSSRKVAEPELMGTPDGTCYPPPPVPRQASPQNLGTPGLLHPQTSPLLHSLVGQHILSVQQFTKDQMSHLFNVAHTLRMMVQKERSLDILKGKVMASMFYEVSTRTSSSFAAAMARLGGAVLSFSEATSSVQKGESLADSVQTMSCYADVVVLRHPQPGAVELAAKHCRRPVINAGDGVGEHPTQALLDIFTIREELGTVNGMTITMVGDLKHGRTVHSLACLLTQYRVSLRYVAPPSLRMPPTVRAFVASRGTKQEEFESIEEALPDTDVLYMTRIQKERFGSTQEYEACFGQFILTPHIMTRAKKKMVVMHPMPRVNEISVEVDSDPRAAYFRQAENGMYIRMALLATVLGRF
UniProt P46527, sequence (P46527 whole entry, looked up): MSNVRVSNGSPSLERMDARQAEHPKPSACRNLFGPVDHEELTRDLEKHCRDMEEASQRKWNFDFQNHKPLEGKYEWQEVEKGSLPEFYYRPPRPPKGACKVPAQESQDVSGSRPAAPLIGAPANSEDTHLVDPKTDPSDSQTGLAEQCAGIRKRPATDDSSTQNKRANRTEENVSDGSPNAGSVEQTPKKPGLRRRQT
UniProt Q02224, sequence (Q02224 whole entry, looked up): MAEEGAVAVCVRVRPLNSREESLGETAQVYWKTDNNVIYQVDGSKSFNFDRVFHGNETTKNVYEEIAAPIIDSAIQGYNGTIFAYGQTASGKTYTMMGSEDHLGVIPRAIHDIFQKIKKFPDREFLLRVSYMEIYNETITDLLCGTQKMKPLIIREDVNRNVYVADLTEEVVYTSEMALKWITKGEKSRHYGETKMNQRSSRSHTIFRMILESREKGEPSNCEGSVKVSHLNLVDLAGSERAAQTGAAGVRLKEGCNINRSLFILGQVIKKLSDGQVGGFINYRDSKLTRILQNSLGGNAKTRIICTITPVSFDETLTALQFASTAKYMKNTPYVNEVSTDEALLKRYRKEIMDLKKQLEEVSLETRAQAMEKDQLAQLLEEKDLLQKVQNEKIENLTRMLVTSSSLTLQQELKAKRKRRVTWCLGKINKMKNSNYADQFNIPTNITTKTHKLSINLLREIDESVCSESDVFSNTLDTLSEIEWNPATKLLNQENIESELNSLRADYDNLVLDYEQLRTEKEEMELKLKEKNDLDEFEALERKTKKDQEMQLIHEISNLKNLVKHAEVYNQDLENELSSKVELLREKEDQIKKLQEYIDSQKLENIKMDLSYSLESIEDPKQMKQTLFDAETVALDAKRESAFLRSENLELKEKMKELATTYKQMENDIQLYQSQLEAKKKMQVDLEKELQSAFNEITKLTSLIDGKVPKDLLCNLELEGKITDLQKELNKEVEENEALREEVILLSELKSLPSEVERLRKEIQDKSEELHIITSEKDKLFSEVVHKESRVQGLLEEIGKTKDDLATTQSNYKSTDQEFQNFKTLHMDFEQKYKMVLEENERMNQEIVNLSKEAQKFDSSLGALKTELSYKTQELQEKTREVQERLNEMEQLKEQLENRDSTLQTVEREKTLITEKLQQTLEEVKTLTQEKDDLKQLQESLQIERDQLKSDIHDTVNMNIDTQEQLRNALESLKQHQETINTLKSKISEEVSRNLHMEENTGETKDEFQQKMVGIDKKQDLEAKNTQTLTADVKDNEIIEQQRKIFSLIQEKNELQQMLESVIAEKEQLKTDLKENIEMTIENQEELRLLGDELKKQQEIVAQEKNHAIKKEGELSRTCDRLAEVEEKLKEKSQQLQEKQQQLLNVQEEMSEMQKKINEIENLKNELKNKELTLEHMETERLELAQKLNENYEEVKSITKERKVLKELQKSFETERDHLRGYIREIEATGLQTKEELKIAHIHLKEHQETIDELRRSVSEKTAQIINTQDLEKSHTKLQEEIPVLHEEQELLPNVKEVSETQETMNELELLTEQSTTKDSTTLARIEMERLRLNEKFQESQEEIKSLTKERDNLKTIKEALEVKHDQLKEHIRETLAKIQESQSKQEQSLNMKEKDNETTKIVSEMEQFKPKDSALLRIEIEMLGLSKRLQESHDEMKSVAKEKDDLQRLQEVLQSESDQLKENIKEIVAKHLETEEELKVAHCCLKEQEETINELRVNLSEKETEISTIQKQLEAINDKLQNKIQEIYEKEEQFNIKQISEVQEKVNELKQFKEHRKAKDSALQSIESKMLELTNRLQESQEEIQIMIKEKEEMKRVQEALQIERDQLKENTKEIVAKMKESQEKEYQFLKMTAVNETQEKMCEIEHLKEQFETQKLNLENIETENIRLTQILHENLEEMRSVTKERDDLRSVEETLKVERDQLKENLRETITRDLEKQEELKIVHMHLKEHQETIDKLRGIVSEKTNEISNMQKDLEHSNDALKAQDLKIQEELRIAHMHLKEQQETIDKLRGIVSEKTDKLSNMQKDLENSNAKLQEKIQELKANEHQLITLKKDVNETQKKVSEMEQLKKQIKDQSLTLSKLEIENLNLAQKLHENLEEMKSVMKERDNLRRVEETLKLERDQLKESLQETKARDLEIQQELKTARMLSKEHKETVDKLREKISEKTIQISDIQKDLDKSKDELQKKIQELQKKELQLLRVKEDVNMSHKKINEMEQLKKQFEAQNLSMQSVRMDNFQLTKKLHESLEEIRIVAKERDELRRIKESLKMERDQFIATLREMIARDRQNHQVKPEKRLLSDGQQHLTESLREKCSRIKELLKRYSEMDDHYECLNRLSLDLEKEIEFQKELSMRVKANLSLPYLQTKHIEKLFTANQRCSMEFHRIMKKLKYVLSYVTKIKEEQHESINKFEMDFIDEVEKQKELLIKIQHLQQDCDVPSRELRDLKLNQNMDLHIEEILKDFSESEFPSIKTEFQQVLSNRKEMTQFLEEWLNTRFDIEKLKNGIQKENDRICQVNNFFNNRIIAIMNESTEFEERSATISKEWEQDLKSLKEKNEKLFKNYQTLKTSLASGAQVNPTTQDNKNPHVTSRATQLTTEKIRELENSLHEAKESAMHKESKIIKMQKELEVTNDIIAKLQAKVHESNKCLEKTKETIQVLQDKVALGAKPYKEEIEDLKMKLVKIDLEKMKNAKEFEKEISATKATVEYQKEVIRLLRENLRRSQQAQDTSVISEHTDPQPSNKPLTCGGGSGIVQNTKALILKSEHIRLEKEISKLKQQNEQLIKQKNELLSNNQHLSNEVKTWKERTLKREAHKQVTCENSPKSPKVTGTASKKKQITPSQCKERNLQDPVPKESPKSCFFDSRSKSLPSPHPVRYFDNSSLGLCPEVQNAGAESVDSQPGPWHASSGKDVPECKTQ

Row | Target | log2 fold change (bafetinib) | log2 fold change [1] | log2 fold change (nilotinib) | log2 fold change [2] | log2 fold change (dasatinib) | log2 fold change [3] | log2 fold change [4] | log2 fold change [5] | log2 fold change (tipifarnib) | log2 fold change (mubritinib) | log2 fold change [6] | log2 fold change [7] | log2 fold change [8] | log2 fold change [9] | log2 fold change (entinostat) | log2 fold change (vorinostat) | log2 fold change (citarinostat) | log2 fold change (silmitasertib) | log2 fold change [10] | log2 fold change [11]
1 | CHCHD1 (UniProt Q96BP2) | -0.084 | 0.081 | -0.007 | 0.02 | -0.057 | -0.031 | -0.153 | 0.105 | 0.077 | 0.104 | 0.017 | -0.142 | -0.149 | -0.023 | 0.03 | 0.023 | 0.009 | 0.031 | -0.015 | -0.169
2 | CLN8 (UniProt Q9UBY8) | -0.209 | -0.662 (active) | 0.051 | -0.11 | 0.032 | -0.083 | 0.258 | 0.266 | 0.003 | -0.08 | -0.062 | -0.002 | 0.334 | 0 | 0.058 | -0.061 | 0.064 | 0.075 |  | -0.095
3 | CNOT4 isoform 9 (UniProt O95628) | 0.081 | 0.067 | 0.094 | -0.172 | 0.074 | 0 | 0.096 | 0.036 | -0.019 | 0.055 |  | -0.115 | -0.077 | 0.11 |  | -0.003 | -0.038 | 0.024 |  | 0.178
4 | CDK9 isoform 2 (UniProt P50750) | 0.039 | 0.108 | -0.045 | -0.059 | -0.011 | 0.22 | -0.091 | -0.013 | 0.068 | -0.067 | -0.05 | -0.038 | -0.057 | 0.22 | 0.005 | 0.102 | -0.002 | -0.015 | 0.152 | -0.084
5 | CEMIP2 (UniProt Q9UHN6) | -0.018 | 0.002 | 0.069 | 0.083 | -0.044 | 0.031 | 0.03 | 0.179 | 0.033 | -0.024 |  | 0.072 | -0.243 | -0.072 |  | 0.038 | 0.124 | 0.057 | 0.034 | -0.078
6 | CDAN1 (UniProt Q8IWY9) | -0.012 | -0.014 | 0.064 | -0.195 | -0.582 (active) | -0.017 | -0.023 | 0.008 | 0.011 | 0.056 | -0.033 | -0.042 | -0.192 | -0.091 | 0.051 | 0.022 | -0.011 | 0.095 | 0.036 | -0.018
7 | CEPT1 (UniProt Q9Y6K0) | -0.048 | 0.032 | -0.052 | 0.156 | -0.008 | 0.044 | 0.031 | -0.014 | -0.055 | -0.012 | -0.065 | -0.101 | -0.215 | -0.156 | 0.065 | -0.078 | -0.023 | -0.014 | -0.054 | -0.085
8 | CDKN1B (UniProt P46527) | -0.001 | -0.05 | 0.013 | -0.097 | 0.004 | 0.149 | 0.108 | 0.04 | 0.009 | 0.114 | -0.154 | 0.178 | 0.017 | -0.177 | 0.046 | -0.01 |  | -0.072 | -0.01 | 
9 | CAD (UniProt P27708) | 0.011 | 0.06 | -0.095 | -0.008 | -0.386 (active) | 0.081 | -0.012 | -0.097 | -0.032 | -0.006 | 0.033 | -0.014 | -0.145 | 0.008 | -0.026 | 0.088 | 0.014 | 0.003 | 0.108 | -0.141
10 | CALCOCO2 isoform 4 (UniProt Q13137) | -0.647 (active) | -0.061 | -0.039 | 0.038 | 0.01 | 0.1 | -0.013 | -0.035 | -0.015 | -0.025 | -0.017 | -0.075 | -0.324 (active) | -0.185 | -0.006 | -0.006 | 0.035 | 0.047 | 0.071 | -0.034
11 | CKS1B (UniProt P61024) | -0.065 | -0.06 | 0.14 | -0.016 | 0 | 0.026 | 0.067 | 0.017 | -0.043 | 0.056 | -0.029 | -0.03 | -0.082 | 0.042 | -0.02 | 0.025 | 0.009 | 0.063 | -0.084 | -0.067
12 | COA6 isoform 2 (UniProt Q5JTJ3) | -0.093 | 0.002 | -0.064 | 0.02 | -0.017 | 0.012 | -0.097 | 0.035 | -0.008 | 0.041 | 0.034 | 0.106 | -0.009 | -0.018 | -0.003 | -0.024 | 0.053 | 0.01 | 0.011 | -0.041
13 | CAB39L (UniProt Q9H9S4) | -0.055 | -0.041 |  |  | -0.255 |  |  | -0.032 | 0.042 |  | 0.035 | 0.083 |  | -0.162 | -0.016 | -0.197 | -0.093 |  | -0.043 | -0.101
14 | C1D (UniProt Q13901) | -0.026 | -0.013 | 0.059 | -0.074 |  | -0.027 |  | 0.018 | 0.151 | 0.132 | 0.187 | 0.322 (active) | 0 | 0.033 | -0.012 | 0.116 | 0.067 | 0.072 | 0.003 | 0.008
15 | COX7B (UniProt P24311) | 0.109 | 0.037 | 0.053 | 0.037 | 0.074 | 0.01 | -0.011 |  | -0.024 | 0.026 | 0.094 | -0.001 | -0.028 | 0.02 | -0.054 | 0.012 | -0.013 | 0.039 | 0.036 | -0.026
16 | CLN3 (UniProt Q13286) | -0.099 |  | -0.016 | 0.002 | 0.064 | -0.02 | -0.049 | 0.028 | 0.1 | 0.09 |  |  | -0.112 | -0.124 |  |  | 0.042 | 0.025 | 0.072 | -0.033
17 | CNN3 (UniProt Q15417) | 0.02 | -0.025 | -0.066 | -0.056 | -0.057 | 0.108 | 0.023 |  | -0.107 | 0.06 | -0.051 | -0.125 | -0.124 | -0.144 | 0.091 | 0.023 | 0.047 | 0.047 | -0.032 | -0.001
18 | COX7C (UniProt P15954) | -0.066 | -0.077 | 0.148 | -0.041 | 0.073 | -0.158 |  | 0.366 | 0.105 | 0.112 | 0.009 | 0.048 | -0.013 | 0.046 | 0.014 | -0.017 | 0.079 | -0.003 | -0.089 | -0.059
19 | CENPE (UniProt Q02224) | 0.143 | 0.069 |  |  | -0.35 |  | 0.14 | -0.123 | -0.033 |  | 0.127 | 0.731 |  | 0.114 | -0.153 | -0.238 |  |  |  | 
20 | CRYM-AS1 (UniProt A6NIL9) | 0.063 | 0.048 | -0.023 | -0.426 | -0.108 | -0.28 | -0.015 | -0.189 |  | 0.114 | 0.038 | -0.014 | 0.27 | 0.042 | -0.101 | 0.014 | 0.021 | 0.031 | -0.076 | -0.135
21 | CHST11 (UniProt Q9NPF2) | -0.01 | -0.117 | 0.049 | -0.026 |  | 0.008 | 0.039 | -0.249 | -0.012 | -0.064 | -0.045 | 0.068 | -0.181 | 0.139 | -0.027 | 0.001 | 0.276 | -0.044 | 0.013 | 0.054
22 | CLN5 (UniProt O75503) | -0.945 (active) | 0.019 | 0.041 | -0.508 | -0.46 | 0.026 | -0.119 |  | 0.002 | -0.169 | -0.133 | -0.41 | -0.858 (active) |  | 0.02 | -0.087 |  | 0.192 | -0.014 | 
23 | CCNC (UniProt P24863) | 0.031 | 0.055 |  |  | -0.074 |  | -0.091 | -0.015 |  | -0.016 | -0.032 | -0.105 | -0.017 | -0.033 | 0.04 | -0.039 |  | 0.183 | 0.039 | 
24 | CCND3 (UniProt P30281) | 0.07 | -0.016 |  |  | -0.08 |  | 0.04 | 0.092 | 0.026 | 0.024 |  | -0.204 | -0.001 | 0.184 |  | 0.048 | 0 | 0.28 | 0.069 | 0.183
